{"source": "PubChem BioAssay (NCI)", "experiment_in_all_cases": "NCI-60 one-dose screen, 48 h (100 = growth as untreated, 0 = no growth, -100 = all killed)", "settings_in_all_cases": "10 µM unless noted", "key": {"T-47D breast": {"system": "T-47D breast"}, "BT-549 breast": {"system": "BT-549 breast"}, "SW-620 colon": {"system": "SW-620 colon"}, "MCF7 breast": {"system": "MCF7 breast"}, "HCT-116 colon": {"system": "HCT-116 colon"}, "HCC-2998 colon": {"system": "HCC-2998 colon"}, "KM12 colon": {"system": "KM12 colon"}, "MDA-MB-435 melanoma": {"system": "MDA-MB-435 melanoma"}}, "note": "This is part of a sample that, as a whole, favours compounds with a hit. Of some 83,000 tested, about 20% had one in any assay.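 How to read the values: 0–100, growth inhibition (40 = 60% inhibited); 0, no net growth; -100 to 0, cell death (-40 = 40% of starting cells died; -100 = all dead).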 Unmarked numbers belong to inactive results. Activity calls are given as the source filed them. How the source made its calls: active means growth percent below 10; inactive means the rest."}
{"smiles": "O=C(Nc1ncc(Cc2cc(Cl)ccc2Cl)s1)c1cccs1", "values": [{"measurement": "growth", "setting": "T-47D breast", "value": 44.8, "unit": "%"}, {"measurement": "growth", "setting": "BT-549 breast", "value": 74.6, "unit": "%"}, {"measurement": "growth", "setting": "SW-620 colon", "value": 48.5, "unit": "%"}, {"measurement": "growth", "setting": "MCF7 breast", "value": 32.5, "unit": "%"}, {"measurement": "growth", "setting": "HCT-116 colon", "value": 35.3, "unit": "%"}, {"measurement": "growth", "setting": "HCC-2998 colon", "value": 58.4, "unit": "%"}, {"measurement": "growth", "setting": "KM12 colon", "value": 31.2, "unit": "%"}]}
{"smiles": "C#Cc1cccc(NC(=O)Nc2cccc(NC(=O)CCl)c2)c1", "values": [{"measurement": "growth", "setting": "T-47D breast", "value": "27.8% [8.25 µM]"}, {"measurement": "growth", "setting": "BT-549 breast", "value": "-15.1% [8.25 µM] (active)"}, {"measurement": "growth", "setting": "SW-620 colon", "value": "-42.3% [8.25 µM] (active)"}, {"measurement": "growth", "setting": "MCF7 breast", "value": "4.65% [8.25 µM] (active)"}, {"measurement": "growth", "setting": "HCT-116 colon", "value": "2.24% [8.25 µM] (active)"}, {"measurement": "growth", "setting": "HCC-2998 colon", "value": "93.6% [8.25 µM]"}, {"measurement": "growth", "setting": "KM12 colon", "value": "32.9% [8.25 µM]"}]}
{"smiles": "O=c1[nH]nc(-c2ccccc2)c2sc3ncc(-c4ccc(Br)cc4)n3c12", "values": [{"measurement": "growth", "setting": "T-47D breast", "value": 43.1, "unit": "%"}, {"measurement": "growth", "setting": "BT-549 breast", "value": 52.1, "unit": "%"}, {"measurement": "growth", "setting": "SW-620 colon", "value": 35, "unit": "%"}, {"measurement": "growth", "setting": "MCF7 breast", "value": 28.9, "unit": "%"}, {"measurement": "growth", "setting": "HCT-116 colon", "value": 16.6, "unit": "%"}, {"measurement": "growth", "setting": "HCC-2998 colon", "value": 89.8, "unit": "%"}, {"measurement": "growth", "setting": "KM12 colon", "value": 33.9, "unit": "%"}]}
{"smiles": "Cc1ccc(-c2[nH][nH]c(=O)c2-c2nc3ccccc3s2)cc1", "values": [{"measurement": "growth", "setting": "T-47D breast", "value": 103, "unit": "%"}, {"measurement": "growth", "setting": "BT-549 breast", "value": 123, "unit": "%"}, {"measurement": "growth", "setting": "SW-620 colon", "value": 93.9, "unit": "%"}, {"measurement": "growth", "setting": "MCF7 breast", "value": 97.1, "unit": "%"}, {"measurement": "growth", "setting": "HCT-116 colon", "value": 100, "unit": "%"}, {"measurement": "growth", "setting": "HCC-2998 colon", "value": 99.7, "unit": "%"}, {"measurement": "growth", "setting": "KM12 colon", "value": 103, "unit": "%"}]}
{"smiles": "CC1(C)CC[C@]2(C(=O)O)CC[C@]3(C)C(=CC[C@@H]4[C@@]5(C)Cc6c([nH]c7ccccc67)C(C)(C)[C@@H]5CC[C@]43C)[C@@H]2C1", "values": [{"measurement": "growth", "setting": "T-47D breast", "value": 49.5, "unit": "%"}, {"measurement": "growth", "setting": "BT-549 breast", "value": 61.5, "unit": "%"}, {"measurement": "growth", "setting": "SW-620 colon", "value": 23.1, "unit": "%"}, {"measurement": "growth", "setting": "MCF7 breast", "value": 19.4, "unit": "%"}, {"measurement": "growth", "setting": "HCT-116 colon", "value": "8.26% (active)"}, {"measurement": "growth", "setting": "HCC-2998 colon", "value": 38.7, "unit": "%"}, {"measurement": "growth", "setting": "KM12 colon", "value": 17.7, "unit": "%"}]}
{"smiles": "NC(=O)CSSCC(N)=O", "values": [{"measurement": "growth", "setting": "T-47D breast", "value": 103, "unit": "%"}, {"measurement": "growth", "setting": "MDA-MB-435 melanoma", "value": 91.6, "unit": "%"}, {"measurement": "growth", "setting": "SW-620 colon", "value": 95.3, "unit": "%"}, {"measurement": "growth", "setting": "MCF7 breast", "value": 103, "unit": "%"}, {"measurement": "growth", "setting": "HCT-116 colon", "value": 91.6, "unit": "%"}, {"measurement": "growth", "setting": "KM12 colon", "value": 101, "unit": "%"}]}
{"smiles": "COc1cc(/C=N/O)nc(-c2ccccn2)c1", "values": [{"measurement": "growth", "setting": "T-47D breast", "value": 37.5, "unit": "%"}, {"measurement": "growth", "setting": "BT-549 breast", "value": 33.7, "unit": "%"}, {"measurement": "growth", "setting": "SW-620 colon", "value": 27.4, "unit": "%"}, {"measurement": "growth", "setting": "MCF7 breast", "value": 15.9, "unit": "%"}, {"measurement": "growth", "setting": "HCT-116 colon", "value": 20.9, "unit": "%"}, {"measurement": "growth", "setting": "HCC-2998 colon", "value": 26.4, "unit": "%"}, {"measurement": "growth", "setting": "KM12 colon", "value": 23, "unit": "%"}]}
{"smiles": "CCCCCN1C=C/C(=C\\C(=O)n2ccc3ccccc32)c2ccccc21", "values": [{"measurement": "growth", "setting": "T-47D breast", "value": 70, "unit": "%"}, {"measurement": "growth", "setting": "BT-549 breast", "value": 96.9, "unit": "%"}, {"measurement": "growth", "setting": "SW-620 colon", "value": 85.2, "unit": "%"}, {"measurement": "growth", "setting": "MCF7 breast", "value": 73.5, "unit": "%"}, {"measurement": "growth", "setting": "HCT-116 colon", "value": 72.6, "unit": "%"}, {"measurement": "growth", "setting": "KM12 colon", "value": 89.2, "unit": "%"}]}
{"smiles": "N/C(=N\\C(N)=N\\c1nc2ccccc2s1)c1cccc(Cl)c1", "values": [{"measurement": "growth", "setting": "T-47D breast", "value": 46.9, "unit": "%"}, {"measurement": "growth", "setting": "BT-549 breast", "value": 81.1, "unit": "%"}, {"measurement": "growth", "setting": "SW-620 colon", "value": 98.5, "unit": "%"}, {"measurement": "growth", "setting": "MCF7 breast", "value": 69.9, "unit": "%"}, {"measurement": "growth", "setting": "HCT-116 colon", "value": 73.8, "unit": "%"}, {"measurement": "growth", "setting": "HCC-2998 colon", "value": 104, "unit": "%"}, {"measurement": "growth", "setting": "KM12 colon", "value": 40.8, "unit": "%"}]}
{"smiles": "CCCCCN1C=C/C(=C\\C(=O)N(C)c2ccc(OC(F)(F)F)cc2)c2ccccc21", "values": [{"measurement": "growth", "setting": "T-47D breast", "value": 88.3, "unit": "%"}, {"measurement": "growth", "setting": "BT-549 breast", "value": 109, "unit": "%"}, {"measurement": "growth", "setting": "SW-620 colon", "value": 98.1, "unit": "%"}, {"measurement": "growth", "setting": "MCF7 breast", "value": 88.7, "unit": "%"}, {"measurement": "growth", "setting": "HCT-116 colon", "value": 74.3, "unit": "%"}, {"measurement": "growth", "setting": "HCC-2998 colon", "value": 106, "unit": "%"}, {"measurement": "growth", "setting": "KM12 colon", "value": 102, "unit": "%"}]}
{"smiles": "CN(C)CCC(=O)c1ccc([N+](=O)[O-])cc1", "values": [{"measurement": "growth", "setting": "T-47D breast", "value": 89.4, "unit": "%"}, {"measurement": "growth", "setting": "MDA-MB-435 melanoma", "value": 104, "unit": "%"}, {"measurement": "growth", "setting": "SW-620 colon", "value": 106, "unit": "%"}, {"measurement": "growth", "setting": "MCF7 breast", "value": 89.4, "unit": "%"}, {"measurement": "growth", "setting": "HCT-116 colon", "value": 103, "unit": "%"}, {"measurement": "growth", "setting": "HCC-2998 colon", "value": 106, "unit": "%"}, {"measurement": "growth", "setting": "KM12 colon", "value": 113, "unit": "%"}]}
{"smiles": "COc1cc2cc(Oc3cccc(NC(=O)Nc4cc(C(F)(F)F)cc(C(F)(F)F)c4)c3)c(C)nc2cc1OC", "values": [{"measurement": "growth", "setting": "T-47D breast", "value": "7.52% (active)"}, {"measurement": "growth", "setting": "BT-549 breast", "value": "1.44% (active)"}, {"measurement": "growth", "setting": "SW-620 colon", "value": 15.9, "unit": "%"}, {"measurement": "growth", "setting": "MCF7 breast", "value": "0.59% (active)"}, {"measurement": "growth", "setting": "HCT-116 colon", "value": "3.73% (active)"}, {"measurement": "growth", "setting": "HCC-2998 colon", "value": 21.3, "unit": "%"}, {"measurement": "growth", "setting": "KM12 colon", "value": "5.61% (active)"}]}
